Read-out in assay [1]: Transforming growth factor beta 1 (TGFb1), TGFB1 (gene 7040)
Kind of assay: BSK_KF3CT_TGFb1: BioMAP Diversity Plus: KF3CT Assay for Transforming growth factor beta 1 (TGFb1) Biomarker Activity (AID 2283072). Particulars: primary human keratinocytes with fibroblasts; actives raise or lower the signal. In a few lines: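 ELISA quantifies TGF-b1 at 24 h post-dose in a primary human skin co-culture of keratinocytes and fibroblasts, with gain or loss judged against DMSO. Parallel SRB total-protein staining flags overt cytotoxicity.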

Read-out in assay [2]: C-C motif chemokine 2 (Homo sapiens) (UniProt P13500)
Kind of assay: BSK_KF3CT_MCP1: BioMAP Diversity Plus: KF3CT Assay for Monocyte Chemoattractant Protein 1 (MCP1/CCL2) Biomarker Activity (AID 2283073). The settings on record: primary human keratinocytes with fibroblasts; actives raise or lower the signal. In a few lines: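 Keratinocytes and foreskin fibroblasts were co-cultured, dosed with chemical, and sampled 24 h later. MCP-1 was quantified by ELISA, and the endpoint was analyzed with bidirectional fitting using DMSO as negative control.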

Read-out in assay [3]: Matrix Metallopeptidase 9 (MMP9), MMP9 (gene 4318)
Put plainly: BSK_KF3CT_MMP9: BioMAP Diversity Plus: KF3CT Assay for Matrix Metallopeptidase 9 (MMP9) Biomarker Activity (AID 2283074).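 On AC50: MMP9 protein level quantified by ELISA in the co-culture.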 The settings on record: primary human keratinocytes with fibroblasts; actives raise or lower the signal. In a few lines:
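MMP-9 quantified by ELISA after 24 h chemical treatment of primary human skin keratinocyte/fibroblast co-cultures; gain or loss fitted against DMSO, with parallel SRB staining (0.1% SRB, 560 nm) for overt cytotoxicity.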

Read-out in assay [4]: urokinase plasminogen activator (uPA), PLAU (gene 5328)
Put plainly: BSK_KF3CT_uPA: BioMAP Diversity Plus: KF3CT Assay for urokinase plasminogen activator (uPA) Biomarker Activity (AID 2283075). Particulars: primary human keratinocytes with fibroblasts; actives raise or lower the signal. In a few lines: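 ELISA read-out of uPA 24 h after dosing human skin keratinocytes co-cultured with foreskin fibroblasts. Signal change fitted both ways relative to DMSO; sulforhodamine B on parallel cultures marks overt cytotoxicity.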

Read-out in assay [5]: CD40, CD40 (gene 958)
Put plainly: BSK_LPS_CD40: BioMAP Diversity Plus: LPS Assay for CD40 Biomarker Activity (AID 2283076). Particulars: primary human HUVEC with PBMC; actives raise or lower the signal. In a few lines:
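CD40 signal, measured by ELISA, is fitted in both directions relative to DMSO vehicle. The system is an LPS-driven human vascular primary co-culture of endothelial cells and PBMC, sampled 24 h after compound addition.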

Read-out in assay [6]: Interleukin-8 (IL8), CXCL8 (gene 3576)
Kind of assay: BSK_LPS_IL8: BioMAP Diversity Plus: LPS Assay for Interleukin-8 (IL8) Biomarker Activity (AID 2283078). The settings on record: primary human HUVEC with PBMC; actives raise or lower the signal. The procedure, abridged: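 Endothelial cells and PBMC from human donors are co-cultured, treated with chemicals and LPS, then assayed for IL-8 by ELISA after 24 h. Parallel SRB staining (0.1% SRB after 10% TCA fixation, 560 nm) flags cytotoxicity.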

A short description of assay [7]: BSK_LPS_SRB: Viability Assessment in the BioMAP Diversity Plus: LPS Assay (AID 2283079).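 Further: total protein by sulforhodamine B absorbance as a cytotoxicity measure; measured one day after compound addition; fitted in both directions against DMSO so loss or gain of signal counts.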 Particulars: primary human HUVEC with PBMC. In a few lines:
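Overt cytotoxicity was gauged by sulforhodamine B total-protein staining in a primary human vascular endothelial and mononuclear cell co-culture 24 h post-dosing. Activity was fitted in both directions relative to DMSO.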

Read-out in assay [8]: Interleukin-1 alpha (IL1a), IL1A (gene 3552)
Put plainly: BSK_LPS_IL1a: BioMAP Diversity Plus: LPS Assay for Interleukin-1 alpha (IL1a) Biomarker Activity (AID 2283080). The settings on record: primary human HUVEC with PBMC; actives raise or lower the signal. In a few lines:
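Measured: IL-1 alpha via ELISA at 24 h in LPS-activated human umbilical vein endothelium–PBMC co-culture. Baseline: DMSO, bidirectional fitting.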

Read-out in assay [9]: Monocyte Chemoattractant Protein-1 (MCP1), CCL2 (gene 6347)
Kind of assay: BSK_LPS_MCP1: BioMAP Diversity Plus: LPS Assay for Monocyte Chemoattractant Protein-1 (MCP1) Biomarker Activity (AID 2283081).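 On AC50: secreted MCP-1 protein quantified by ELISA in culture supernatant.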 The settings on record: primary human HUVEC with PBMC; actives raise or lower the signal. The procedure, abridged:
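LPS-stimulated HUVEC/PBMC co-culture; chemical, 24 h; MCP-1 by ELISA; bidirectional fit vs DMSO; cytotoxicity via SRB (0.1% stain, 10% TCA fix, 560 nm) in parallel wells.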

Assay [10] in a line: BSK_LPS_PGE2: BioMAP Diversity Plus: LPS Assay for Prostaglandin E2 (PGE2) Biomarker Activity (AID 2283082). The settings on record: primary human HUVEC with PBMC; actives raise or lower the signal. In a few lines: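 PGE2 release measured by ELISA in an LPS-activated co-culture of human umbilical vein endothelial cells and peripheral blood mononuclear cells, read at 24 h post-dosing. DMSO served as baseline for bidirectional curve fitting.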

Read-out in assay [11]: Macrophage colony-stimulating factor (MCSF), CSF1 (gene 1435)
Put plainly: BSK_LPS_MCSF: BioMAP Diversity Plus: LPS Assay for Macrophage colony-stimulating factor (MCSF) Biomarker Activity (AID 2283083). Particulars: primary human HUVEC with PBMC; actives raise or lower the signal. In a few lines: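 Compound is added to a human vascular primary co-culture of umbilical vein endothelium and blood mononuclear cells. After 24 h, M-CSF is quantified by ELISA. Signal changes are fitted in both directions against DMSO.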

Read-out in assay [12]: Tissue Factor, F3 (gene 2152)
Kind of assay: BSK_LPS_TissueFactor: BioMAP Diversity Plus: LPS Assay for Tissue Factor Biomarker Activity (AID 2283084). The settings on record: primary human HUVEC with PBMC; actives raise or lower the signal. The procedure, abridged: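 In this co-culture system of umbilical vein endothelium with PBMC, stimulated with LPS, cell-surface CD142 is detected by ELISA at 24 h. Endpoint values derive from bidirectional fitting, DMSO serving as baseline.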

Read-out in assay [13]: Tumor necrosis factor (Homo sapiens) (UniProt P01375)
Kind of assay: BSK_LPS_TNFa: BioMAP Diversity Plus: LPS Assay for Tumour Necrosis Factor alpha (TNFa) Biomarker Activity (AID 2283085).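 On AC50: TNFa protein level quantified by ELISA in the co-culture.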 The settings on record: primary human HUVEC with PBMC; actives raise or lower the signal. The procedure, abridged: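 TNFa was quantified by ELISA in LPS-activated co-cultures of human endothelial cells and PBMC, 24 h post-dosing. Both increases and decreases versus DMSO were fitted.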

Read-out in assay [14]: CD38, CD38 (gene 952)
Kind of assay: BSK_SAg_CD38: BioMAP Diversity Plus: SAg Assay for CD38 Biomarker Activity (AID 2283087). The settings on record: primary human HUVEC with PBMC; actives raise or lower the signal. The procedure, abridged: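 CD38 quantified by ELISA (fluorescence) in a superantigen-activated endothelial cell–PBMC co-culture at 24 h post-dose. Activity fitted in both directions relative to DMSO; parallel SRB and Alamar Blue cytotoxicity read-outs.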

Read-out in assay [15]: CD40, CD40 (gene 958)
Put plainly: BSK_SAg_CD40: BioMAP Diversity Plus: SAg Assay for CD40 Biomarker Activity (AID 2283088). The settings on record: primary human HUVEC with PBMC; actives raise or lower the signal. The procedure, abridged: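 Fluorescence ELISA read-out of CD40 from umbilical vein endothelium plus peripheral blood mononuclear cells, sampled 24 h after dosing. Values come from bidirectional curve fitting with DMSO as baseline.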

Read-out in assay [16]: CD69, CD69 (gene 969)
Kind of assay: BSK_SAg_CD69: BioMAP Diversity Plus: SAg Assay for CD69 Biomarker Activity (AID 2283089).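 On AC50: cell surface CD69 protein quantified by ELISA with fluorescence detection.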 The settings on record: primary human HUVEC with PBMC; actives raise or lower the signal. In a few lines: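 Values derive from bidirectional fitting relative to DMSO vehicle. Cells: umbilical vein endothelium plus peripheral blood mononuclear cells, treated 24 h before fluorescent ELISA for CD69.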

Read-out in assay [17]: Monocyte Chemoattractant Protein-1 (MCP1), CCL2 (gene 6347)
Kind of assay: BSK_SAg_MCP1: BioMAP Diversity Plus: SAg Assay for Monocyte Chemoattractant Protein-1 (MCP1) Biomarker Activity (AID 2283090). The settings on record: primary human HUVEC with PBMC; actives raise or lower the signal. In a few lines: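 Values derive from bidirectional fitting of ELISA-measured MCP1 against DMSO controls. Readings were taken 24 h after dosing human vascular endothelial cells co-cultured with peripheral blood mononuclear cells under superantigen stimulation.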

Read-out in assay [18]: E-selectin (Homo sapiens) (UniProt P16581)
Put plainly: BSK_SAg_Eselectin: BioMAP Diversity Plus: SAg Assay for Eselectin Biomarker Activity (AID 2283091). Particulars: primary human HUVEC with PBMC; actives raise or lower the signal. The procedure, abridged:
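Primary human endothelial cells and peripheral blood mononuclear cells were co-cultured and exposed to chemical for 24 hours. E-selectin levels were then quantified by ELISA, with bidirectional curve fitting normalised to DMSO controls.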

Read-out in assay [19]: E-selectin (Homo sapiens) (UniProt P16581)
Kind of assay: BSK_LPS_Eselectin: BioMAP Diversity Plus: LPS Assay for Eselectin Biomarker Activity (AID 2283077). The settings on record: primary human HUVEC with PBMC; actives raise or lower the signal. In a few lines: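 Signal of E-selectin, detected by ELISA, served as the endpoint; cells were umbilical vein endothelium with PBMC, read 24 h after treatment. DMSO defined baseline, and both increases and decreases were fitted.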

Read-out in assay [20]: Vascular cell adhesion molecule 1 (VCAM1), VCAM1 (gene 7412)
Put plainly: BSK_LPS_VCAM1: BioMAP Diversity Plus: LPS Assay for Vascular cell adhesion molecule 1 (VCAM1) Biomarker Activity (AID 2283086). Particulars: primary human HUVEC with PBMC; actives raise or lower the signal. The procedure, abridged:
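VCAM-1 quantified by ELISA in an LPS-activated co-culture of human endothelial cells and peripheral blood mononuclear cells, read 24 h post-treatment. Fitted in both directions versus DMSO; parallel SRB staining flags overt cytotoxicity.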

Activity calls are given as the source filed them. How the source made its calls: active means hit-call score of the fitted dose curve at least 0.9, where 1 is the maximum; inactive means score below 0.9.

Chain of Tumor necrosis factor (Homo sapiens) (P01375 whole entry, looked up): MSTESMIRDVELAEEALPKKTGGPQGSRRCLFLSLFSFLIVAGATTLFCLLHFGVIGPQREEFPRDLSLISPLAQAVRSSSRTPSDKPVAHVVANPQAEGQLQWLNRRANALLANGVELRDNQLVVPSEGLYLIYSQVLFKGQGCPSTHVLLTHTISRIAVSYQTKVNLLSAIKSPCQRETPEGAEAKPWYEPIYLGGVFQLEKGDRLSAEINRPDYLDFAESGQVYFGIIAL
Chain of E-selectin (Homo sapiens) (P16581 whole entry, looked up): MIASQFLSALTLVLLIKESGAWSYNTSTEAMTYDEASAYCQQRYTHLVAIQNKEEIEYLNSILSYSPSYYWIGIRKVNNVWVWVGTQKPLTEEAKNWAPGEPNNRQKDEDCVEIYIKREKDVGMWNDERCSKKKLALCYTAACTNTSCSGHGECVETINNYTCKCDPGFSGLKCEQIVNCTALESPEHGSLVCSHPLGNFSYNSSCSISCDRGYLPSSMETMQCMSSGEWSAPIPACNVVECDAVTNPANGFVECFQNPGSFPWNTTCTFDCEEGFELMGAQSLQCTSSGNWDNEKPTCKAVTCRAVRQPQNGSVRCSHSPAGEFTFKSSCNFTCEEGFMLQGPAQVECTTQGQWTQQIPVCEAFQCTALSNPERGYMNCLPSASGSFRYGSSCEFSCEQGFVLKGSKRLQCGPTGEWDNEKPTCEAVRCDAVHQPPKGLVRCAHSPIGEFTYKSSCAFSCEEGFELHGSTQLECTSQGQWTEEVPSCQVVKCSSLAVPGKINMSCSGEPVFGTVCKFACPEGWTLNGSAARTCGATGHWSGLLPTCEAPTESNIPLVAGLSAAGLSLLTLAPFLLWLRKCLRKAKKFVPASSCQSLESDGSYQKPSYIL

Take `O=[N+]([O-])c1ccc(O)cc1`: the result in [1], in assay [2], in assay [3], in [4], in assay [5] and in assay [6] was inactive. Besides, the result in [7], in assay [8], in assay [9], in assay [10], in assay [11] and in [12] was inactive. The result in [13], in [14], in assay [15], in assay [16], in assay [17] and in [18] was inactive.

Turning to `Oc1cc2ccccc2c2ccccc12`, the AC50 (as a rule, the concentration at which the activity in the assay is half-maximal) in assay [1] is 6.02 µM (active); in [2], 6.26 µM (active); in assay [3], 5.66 µM (active); in assay [4], 7.13 µM (active); in assay [5] it was 5.93 µM (active); in [19] it was 11.1 µM (active). Moreover, the half-maximal activity concentration (AC50) is 12.6 µM (active) in [6]; 12.1 µM (active) in assay [7]; 7.63 µM (active) in [8]; 11.1 µM (active) in assay [9]; 3.34 µM (active) in assay [10]; 9.95 µM (active) in assay [12]. Besides, the concentration at half-maximal activity (AC50) in assay [13] is 11.6 µM (active); in assay [20], 9.03 µM (active); in assay [14] it was 10 µM (active); in assay [15], 9.94 µM (active); in assay [16], 8.99 µM (active); in assay [17] it was 7.84 µM (active). Moreover, in assay [18], the AC50 was 8.61 µM (active).

Regarding `CC1=C(/C=C/C(C)=C/C=C/C(C)=C/C(=O)O)C(C)(C)CCC1`, the AC50 is 30.1 µM (active) in assay [1]; 32.4 µM (active) in assay [2]; 32.6 µM (active) in [3]; 31.2 µM (active) in [4]; 4.45 µM (active) in assay [5]; 0.918 µM (active) in assay [10]. In addition, the AC50 in [13] is 0.358 µM (active); in [14], 21.9 µM (active); in [15] it was 20.5 µM (active); in assay [16] it was 8.54 µM (active); in [18] it was 6.38 µM (active). Further, the outcome in assay [6], in assay [7], in [8], in assay [9], in assay [12] and in assay [17] was inactive.

The values above are taken from PubChem BioAssay (EPA / NIEHS).
